Where “and” joins values, the source holds several entries; their conditions need not be identical. Equal entries are not always repeated. The whole screen tested about 360,000 compounds, of which about 7,300 (2%) were called active. The sample holds actives, similar compounds and a random draw of the others, so the mix is not that of the screen. A number with no mark means an inactive call. Rule as the data show it: active = inhibition above about 50%; inactive = the rest.
Assay: blockers of TWEAK-induced Fn14 reporter activity – luciferase reporter cells, uHTS, primary screen (AID 1159606)
Details: TWEAK-stimulated Fn14 reporter cells, luciferase luminescence, 8 h; at 10 µM; stronger effect = higher value

SMILES | inhibition
CCN(CC)S(=O)(=O)c1cccc(C(=O)NCC(=O)OCC(=O)NCc2ccccc2)c1 | 0.62%
COc1ccc(C(C)(NC(C)=O)c2nc(-c3ccc(S(C)(=O)=O)cc3)cs2)cc1 (stereo not drawn) | -12.5%
C=CCC[C@@H](CCCCC)OC(=O)/C=C/[C@@H](O)[C@H](O)C[C@H](O)CC=C | 2.81%
C=CCOc1cccc(CNn2cn[nH]c2=S)c1 | 22.9%
CN(c1ccc2nc3ccccc3c(=O)n2n1)C1CCCCC1 | 105% (active)
Cc1c(CCC(=O)O)c(=O)oc2c(C)c(OCc3ccccc3Cl)ccc12 | 55.7% (active)
COC(=O)[C@]12CCCCC=C1N(CCC1=CCCCC1)C(=O)[C@H](CC(=O)NCC1CCCCC1)C2 | 9.77%
N#Cc1ccccc1NC(=O)c1ccc2c(c1)OCO2 | -17.5%
O=C(CSc1ccccc1F)NC1CCS(=O)(=O)C1 (stereo not drawn) | 2.35%
CCOC(=O)N1CCN(C(=O)C2CCCN(c3ncnc4c3sc3cccc(F)c34)C2)CC1 (stereo not drawn) | 28.8%
COc1ccc(CNC(=O)c2c[nH]c3c(OC)cc(OC)cc3c2=O)cc1 | -46.6%
CSc1ccccc1NC(=O)Cc1ccc(Br)cc1 | 4.45%
C=CC1=C(C(=O)O)N2C(=O)[C@@H](NC(=O)/C(=N/OCC(=O)O)c3csc(N)n3)[C@H]2SC1 | 75.2% (active)
NC(=O)Nc1ccccc1C(=O)NCCc1ccccc1 | 11.8%
COC(=O)C1[C@H]2SC(C)(C)C(C(=O)OC)N2C(=O)N1Cc1nc2ccccc2s1 (stereo partly drawn) | 10%
CCOC(=O)Cc1ncccc1C(=O)Nc1ccc(OC(F)(F)F)cc1 | -7.78%
Cc1ccc(CNC(=O)c2ccc3c(c2)S(=O)(=O)c2ccccc2C3=O)cc1 | -18%
COCn1c(C(O)c2ccccc2)cc2ccccc21 (stereo not drawn) | 3.63%
O=[N+]([O-])c1ccc(Oc2ccc(F)cc2Br)c2ccncc12 | 69.9% (active)
CCN(CCCNC(=O)c1ccc2c(c1)NC(=O)CN2C)c1cccc(C)c1 | 82.5% (active)
Cc1cc(C)n2c(NCc3ccccc3)c(CC(C)C)nc2n1 | -7.32%
COc1ccc2c(c1)CC[C@@H]1[C@@H]2CC[C@]2(C)C(=O)CC[C@@H]12 | -3.91%

SMILES | inhibition
Cc1ccc(-n2nc3cc(C)c(NC(=O)c4cccnc4)cc3n2)cc1 | 8.31%
COC(=O)[C@H]1[C@H]2C[C@H]3c4[nH]c5ccccc5c4CCN3C[C@@H]2CC[C@@H]1O | 27.2% and 5.66%
O=S(=O)(NCc1ccccn1)c1ccc(Br)s1 | -7.41%
COC(=O)C1NN=C(C(=O)c2ccc(Br)cc2)C1c1cccc(Br)c1 (stereo not drawn) | 48.4%
O=C(NCc1cccnc1)c1ccc2nc([C@@H]3O[C@H](CO)[C@H](O)[C@H](O)[C@H]3O)[nH]c2c1 | 13.3%
c1ccc(Cc2c(-c3ccco3)nc3c4ccccc4ccn23)cc1 | 57.8% (active)
C#CCN(N(C)c1ncc(C(F)(F)F)cc1Cl)S(=O)(=O)c1ccc2ccccc2c1 | 18%
O=C1NC[C@H](Cc2ccc(O)cc2)N(C[C@H]2CCCN2C[C@H](Cc2ccccc2)N2C[C@H](Cc3ccccc3)N(CCc3ccccc3)C(=O)C2=O)C1=O | -7.56%
CCNc1nc(N)nc(-c2cc(Cl)ccc2OC)n1 | -2.01%
Cc1csc(NC(=O)CSc2ccc(-c3ccc(F)cc3)nn2)n1 | -0.16%
O=C(CN1CCN(C2CCS(=O)(=O)C2)CC1)N1N=C(c2ccc(Cl)cc2)CC1c1ccco1 (stereo not drawn) | 73.8% (active)
COC(=O)C(Cc1c[nH]c2ccccc12)NC(=O)CCNC(=O)c1ccco1 (stereo not drawn) | -24.2%
Cc1cc(C(=O)COC(=O)CCCN2C(=O)c3ccccc3C2=O)c(C)n1C | 5.35%
CCOC(=O)/C(=N\Nc1ccccc1[N+](=O)[O-])c1csc(Nc2ccccc2)n1 | 8.54%
O=S(=O)(NCC1CCCO1)c1cnc(Cl)c(Cl)c1 (stereo not drawn) | 61.4% (active)
Cc1ccc(C(=O)CN2C(=O)NC3(CCc4ccccc43)C2=O)c(C)c1 (stereo not drawn) | -25.2%
CC(NC(=O)COC(=O)c1ccc(Cl)cc1O)c1ccc(F)cc1 (stereo not drawn) | -8.36%
C=CCNc1nnc(SCC(=O)N2CCCCC2)c2ccccc12 | 16.3%
CN1OC[C@@H]2CN(S(=O)(=O)c3cccc(C(F)(F)F)c3)[C@H](c3ccc(-c4cc5ccccc5o4)cc3)C[C@@H]21 | 62.2% (active)
O=C(NC1=CC(=O)c2ccccc2C1=O)c1ccccc1 | 67.5% (active)
CC1CCCN(c2ccc(C(=O)NCCc3ccccc3)cn2)C1 (stereo not drawn) | 6.92%
O=C(Nc1cccc(NC(=O)c2ccccc2[N+](=O)[O-])c1)c1ccccc1Cl | -3.52%

SMILES | inhibition
CCCN(CC(=O)Nc1ccc(OC)c(OC)c1)CC(=O)Nc1ccc(F)c(F)c1F | -5.89%
O=C(Nc1cccc2ccccc12)c1[nH]c(-c2ccccc2)c2c1C(=O)N(C1CC1)C2=O | -46.7%
O=C(Cn1nnc2ccccc2c1=O)Nc1cc(C(F)(F)F)ccc1N1CCOCC1 | 1.74%
CC(C)CC(CO)N1CCN(C(=O)c2ccc(Cl)cc2Cl)CCC1=O (stereo not drawn) | 10.3%
C=CCn1c(=S)[nH]c2scc(-c3ccco3)c2c1=O | 2.15%
COc1cccc(-c2ccc(SCC(=O)N3CCN(c4ccccc4)CC3)nn2)c1 | -23.8%
CCCCc1ccc(NS(=O)(=O)c2cccc(C(=O)N3CCCN(C)CC3)c2)cc1 | 13.3%
CCCCOC(=O)c1ccc(NC(c2ccc(C)cc2)P(=O)(OC)OC)cc1 (stereo not drawn) | 4.7%
CN1CCN(C(=O)c2ccc(NC(=O)c3ccc(Br)o3)cc2)CC1 | 2.47%
CC(=O)NCC(=O)N(C)C(C(=O)Nc1ccc2c(c1)OCCO2)c1ccccc1 (stereo not drawn) | 7.79%
O=C(Cc1ccccc1)NNC1CC(=O)N(c2ccc(Br)cc2)C1=O (stereo not drawn) | 12.9%
COc1cc(N2C(=O)CC3(CCCC3)CC2=O)cc(OC)c1OC | 15.3%
O=[N+]([O-])c1cc(Br)c(O)c(/C=N/Nc2nc3ccccc3s2)c1 | 75.7% (active)
COc1cc(SC)ccc1C(=O)NNC(=O)C1COc2ccccc2O1 (stereo not drawn) | -29.7%
O=C(NNc1ccccc1Cl)C(O)(c1cccc(C(F)(F)F)c1)c1cccc(C(F)(F)F)c1 | 74.5% (active)
Cc1cc(C)cc(OCC(=O)O/N=C(\N)Cc2ccc([N+](=O)[O-])cc2)c1 | -9.61%
O=C(NCc1ccc2c(c1)OCO2)c1cc([N+](=O)[O-])ccc1N1CCOCC1 | 9.16%
C[C@H]1CN([C@@H](C)CO)C(=O)CCCn2cc(nn2)CO[C@@H]1CN(C)S(=O)(=O)c1ccc(-n2cccn2)cc1 | -16.6%
CC(=O)N1CCC(C(=O)Nc2nc(-c3ccccc3)ns2)CC1 | 14.9%
CCCCC(=O)Nc1c2c(nn1-c1ccc([N+](=O)[O-])cc1)CS(=O)(=O)C2 | -8.65%
O=C(CC1CCCCC1)NCc1ccc(F)cc1 | 7.42%
O=C(c1ccc(C(F)(F)F)cc1)N1CCC(=O)N([C@H](COCc2ccccc2)Cc2ccccc2)CC1 | 13.8%

SMILES | inhibition
CCCCCCN1CCN(C2CN(Cc3cn(Cc4ccc(F)cc4)nn3)S(=O)(=O)C2)CC1 (stereo not drawn) | 8.31%
O=[N+]([O-])c1ccccc1/C=N/n1c(COc2ccccc2)n[nH]c1=S | 17.8%
Nc1ccccc1SC(C[N+](=O)[O-])c1ccccc1 (stereo not drawn) | 61.3% (active)
COc1ccc([C@H]2CC(=O)C[C@@H](CCn3cc(CC4CCCC4)nn3)O2)cc1 | 7.34%
CCNC(=O)c1cc2c(c(-c3cccc(-c4cncnc4)c3)n1)[C@H](CCO)N(C(C)=O)C2 | -9.64%
O=C(/C=C\c1cn(-c2ccccc2)nc1-c1cccs1)N1CCOCC1 | 98.4% (active)
CCc1ccccc1OCC(=O)Nc1ccc2c(c1)OCCO2 | -1.57%
CC(=O)Nc1ccc(NS(=O)(=O)c2ccc3c(c2)NC(=O)CC(=O)N3)cc1 | 10.3%
O=C1Nc2ccccc2NC(c2ccc3c(c2)OCO3)=C1N(Cc1ccc(F)cc1)C(=O)c1ccco1 | 9.28%
N#Cc1ccc(OCC(=O)Nc2nc(-c3ccccn3)cs2)cc1 | -7.26%
CC(NS(=O)(=O)c1ccc(Cl)cc1)C(=O)Nc1ccc2c(c1)OCCO2 (stereo not drawn) | 32.7%
COc1ccc(C(=O)n2nc(-c3ccc(Cl)cc3)nc2N)cc1OC | 64.1% (active)
CCOc1cc2[nH]c(=S)n(CCN3CCCCC3C)c(=O)c2cc1OCC (stereo not drawn) | -2.73%
CCn1c(SCC(=O)Nc2nc(C)cs2)nnc1C(C)NC(=O)c1ccccc1 (stereo not drawn) | -0.58%
Cc1ccc(CNC(=O)c2cccc3c2C(=O)c2ccc(N4CCC(C)CC4)cc2S3(=O)=O)cc1 | 21%
Cc1cc(-c2n[nH]c(=S)n2-c2ccc(C)c(C)c2)no1 | 4.62%
COc1ccc(CCNC(=S)NC(=O)/C=C/c2ccc(C)cc2)cc1OC | -15.4%
O=C(Nc1ccc2c(c1)OCCO2)c1ccc(Cl)c(S(=O)(=O)N2CCCCC2)c1 | 56.7% (active)
CN1CCN(c2ccc(NC(=O)c3ccc4c(c3)OCCO4)cc2Cl)CC1 | 17.5%
CCC(C)N(C(=O)CSc1nnnn1-c1ccccc1OC)C1CCS(=O)(=O)C1 (stereo not drawn) | 14.9%
CCOC(=O)Cc1csc(NC(=O)CN(C)S(=O)(=O)c2ccc3c(c2)CCC(=O)N3)n1 | 1.66%
OCCN1CCN(C(=S)c2ccc(-c3ccccc3)cc2)CC1 | 54.4% (active)

Source: PubChem BioAssay AID1159606 (Sanford-Burnham Center for Chemical Genomics, 2016)
